Experimental data from the supplement of paper PMC10849652.
Targets with a hit are over-represented here; the source holds about 8,800 in all. About 0.5% of all pairs of compound and target were hits.

Key:
Assay in all cases: log2 fold change, soluble protein after heating vs DMSO (PISA); higher = thermal stabilisation; K562 lysate, 10 uM; active = over 0.2 and 3.5 SD of the protein, either way, in both replicates (recomputed)
[1] = compound: CS(=O)(=O)CCNCc1ccc(-c2ccc3ncnc(Nc4ccc(OCc5cccc(F)c5)c(Cl)c4)c3c2)o1 [lapatinib]
Method in brief: (§1)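 Pellets of K562 cells were dounce-homogenised in PBS pH 7.4 with 1 mM MgCl2, and the crude extract was held at 1 mg/mL protein for a 30 min treatment with 10 μM compound. Aliquots were heated for 3 min over 48°C-58°C and pooled before NP-40 was added to 0.5% at 4°C. The supernatant from 21,000xg for 90 min was quantified by TMTpro 16plex LC-MS/MS with channel sums equalised. Values are reported from duplicates as log-two fold change in thermal stability relative to solvent controls.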

[2] = compound: CS(=O)(=O)N1CCN(Cc2cc3nc(-c4cccc5[nH]ncc45)nc(N4CCOCC4)c3s2)CC1 [pictilisib]
Method in brief: as §1

[3] = compound: C[C@@H](Oc1cc(-c2cnn(C3CCNCC3)c2)cnc1N)c1c(Cl)ccc(F)c1Cl [crizotinib]
Method in brief: as §1

[4] = compound: C[C@H](C1=CC=C(C=C1)C(=O)NC2=C3C=CNC3=NC=C2)N
Method in brief: as §1

[5] = compound: C[C@H](Nc1ncnc2nc[nH]c12)c1cc2cccc(Cl)c2c(=O)n1-c1ccccc1 [duvelisib]
Method in brief: as §1

[6] = compound: Cc1cc(Nc2cc(CN3CCOCC3)c3nc(C)c(Cc4ccc(Cl)cc4F)n3n2)n[nH]1 [gandotinib]
Method in brief: as §1

[7] = compound: Cc1cc(Nc2cc(N3CCN(C)CC3)nc(Sc3ccc(NC(=O)C4CC4)cc3)n2)n[nH]1 [tozasertib]
Method in brief: as §1

[8] = compound: Cc1ccc(-n2nc(C(C)(C)C)cc2NC(=O)Nc2ccc(OCCN3CCOCC3)c3ccccc23)cc1 [doramapimod]
Method in brief: as §1

[9] = compound: Cc1ccc(NC(=O)c2ccc(CN3CC[C@H](N(C)C)C3)c(C(F)(F)F)c2)cc1Nc1nccc(-c2cncnc2)n1 [bafetinib]
Method in brief: as §1

[10] = compound: Cc1cccc(CC(=O)N2CCc3c2ccc(-c2cn(C)c4ncnc(N)c24)c3F)n1
Method in brief: as §1

[11] = compound: Cc1cn(-c2cc(NC(=O)c3ccc(C)c(Nc4nccc(-c5cccnc5)n4)c3)cc(C(F)(F)F)c2)cn1 [nilotinib]
Method in brief: as §1

[12] = compound: Cc1nc(Nc2n[nH]c3c2CN(C(=O)N[C@H](CN(C)C)c2ccccc2)C3(C)C)c2sccc2n1
Method in brief: as §1

[13] = compound: Cc1nc(Nc2ncc(C(=O)Nc3c(C)cccc3Cl)s2)cc(N2CCN(CCO)CC2)n1 [dasatinib]
Method in brief: as §1

[14] = compound: Cc1ncc(-c2ccnc(Nc3ccc(S(C)(=O)=O)cc3)n2)n1C(C)C
Method in brief: as §1

[15] = compound: Cn1cc(-c2ccc3c(c2)CCN3C(=O)Cc2cccc(C(F)(F)F)c2)c2c(N)ncnc21
Method in brief: as §1

[16] = compound: Cn1cc(CNCC2CCN(c3ncc(C(=O)NO)cn3)CC2)c2ccccc21 [quisinostat]
Method in brief: as §1

[17] = compound: Cn1cncc1[C@@](N)(c1ccc(Cl)cc1)c1ccc2c(c1)c(-c1cccc(Cl)c1)cc(=O)n2C [tipifarnib]
Method in brief: as §1

[18] = compound: NC(=O)Nc1cc(-c2cccc(F)c2)sc1C(=O)N[C@H]1CCCNC1
Method in brief: as §1

[19] = compound: NC(=O)c1cnc(N[C@@H]2CCCC[C@@H]2N)nc1Nc1cccc(-n2nccn2)c1
Method in brief: as §1

[20] = compound: NC1(c2ccc(-c3nc4ccn5c(=O)[nH]nc5c4cc3-c3ccccc3)cc2)CCC1
Method in brief: as §1

Measured: log2 fold change

TYW3 (UniProt Q6IPR3)
Chain of UniProt Q6IPR3 (Q6IPR3 whole entry, looked up): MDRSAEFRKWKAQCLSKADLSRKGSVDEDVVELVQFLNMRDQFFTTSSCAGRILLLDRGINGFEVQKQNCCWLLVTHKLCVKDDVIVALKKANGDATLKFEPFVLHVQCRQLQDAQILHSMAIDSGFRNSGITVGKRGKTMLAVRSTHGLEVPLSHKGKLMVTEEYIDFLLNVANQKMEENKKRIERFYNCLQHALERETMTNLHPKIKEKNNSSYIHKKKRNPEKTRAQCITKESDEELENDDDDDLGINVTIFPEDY
inactive: [1] -0.014 | [2] 0.008 | [3] -0.022 | [4] -0.144 | [5] 0.018 | [6] 0.1 | [7] 0 | [8] 0.054 | [9] 0.051 | [10] 0.176 | [11] -0.033 | [12] 0.017 | [13] -0.006 | [14] 0.035 | [15] 0.027 | [16] -0.126 | [17] -0.018 | [18] -0.014 | [19] 0.046 | [20] 0.017

TPD52L2 isoform 7 (UniProt O43399)
Chain of UniProt O43399 (O43399 whole entry, looked up): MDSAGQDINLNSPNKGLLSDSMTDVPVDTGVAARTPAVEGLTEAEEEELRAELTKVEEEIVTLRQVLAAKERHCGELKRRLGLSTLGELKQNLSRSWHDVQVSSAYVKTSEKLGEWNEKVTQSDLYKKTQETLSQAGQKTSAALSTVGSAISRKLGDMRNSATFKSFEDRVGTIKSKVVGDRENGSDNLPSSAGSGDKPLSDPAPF
inactive: [1] 0.039 | [2] 0.003 | [3] 0.095 | [4] -0.124 | [5] -0.022 | [7] 0.043 | [8] 0.03 | [9] 0.139 | [10] 0.057 | [11] 0.022 | [12] 0.019 | [13] 0.056 | [14] 0.042 | [15] -0.009 | [16] 0.038 | [17] -0.012 | [18] -0.022 | [19] -0.039 | [20] 0.049
active: [6] 0.222

TCF3 (UniProt P15923)
Chain of UniProt P15923 (P15923 whole entry, looked up): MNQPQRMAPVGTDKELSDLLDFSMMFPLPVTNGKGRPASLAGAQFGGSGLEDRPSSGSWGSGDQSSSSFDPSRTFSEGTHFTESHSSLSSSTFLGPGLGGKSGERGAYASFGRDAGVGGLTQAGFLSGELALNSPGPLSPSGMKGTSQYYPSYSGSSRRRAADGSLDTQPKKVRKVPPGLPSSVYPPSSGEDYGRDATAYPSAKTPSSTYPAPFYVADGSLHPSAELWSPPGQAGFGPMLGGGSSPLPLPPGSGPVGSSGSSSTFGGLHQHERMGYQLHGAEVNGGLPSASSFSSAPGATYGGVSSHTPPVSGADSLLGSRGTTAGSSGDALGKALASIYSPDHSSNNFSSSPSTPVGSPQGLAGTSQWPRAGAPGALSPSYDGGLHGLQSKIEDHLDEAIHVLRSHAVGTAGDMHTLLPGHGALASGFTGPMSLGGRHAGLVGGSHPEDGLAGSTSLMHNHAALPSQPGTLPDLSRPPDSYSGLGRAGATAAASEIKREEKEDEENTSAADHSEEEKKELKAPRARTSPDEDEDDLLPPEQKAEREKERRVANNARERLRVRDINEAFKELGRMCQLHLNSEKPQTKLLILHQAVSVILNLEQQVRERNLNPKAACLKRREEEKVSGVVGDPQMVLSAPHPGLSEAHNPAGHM
active: [5] 0.22
inactive: [1] 0.014 | [2] 0.014 | [3] 0.066 | [4] -0.042 | [6] 0.053 | [7] -0.013 | [8] -0.031 | [9] -0.036 | [10] -0.032 | [11] 0.028 | [12] -0.118 | [13] -0.018 | [14] -0.057 | [15] -0.139 | [16] 0.006 | [17] -0.245 | [18] 0.055 | [19] -0.019 | [20] -0.003

TRIM44 (UniProt Q96DX7)
Chain of UniProt Q96DX7 (Q96DX7 whole entry, looked up): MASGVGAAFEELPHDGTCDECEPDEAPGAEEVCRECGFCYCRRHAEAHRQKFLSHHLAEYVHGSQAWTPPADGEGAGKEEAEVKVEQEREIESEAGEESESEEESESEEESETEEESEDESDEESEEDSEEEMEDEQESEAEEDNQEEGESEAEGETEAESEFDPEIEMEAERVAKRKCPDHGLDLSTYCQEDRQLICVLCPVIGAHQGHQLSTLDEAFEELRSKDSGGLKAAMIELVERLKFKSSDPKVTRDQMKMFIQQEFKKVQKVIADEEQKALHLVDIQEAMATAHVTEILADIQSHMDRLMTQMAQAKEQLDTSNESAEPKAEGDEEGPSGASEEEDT
active: [1] -0.242
inactive: [2] -0.11 | [3] -0.018 | [4] 0.04 | [5] 0.007 | [6] 0.01 | [7] -0.04 | [8] 0.013 | [9] 0.031 | [10] -0.075 | [11] -0.016 | [12] 0.001 | [13] 0.073 | [14] -0.036 | [15] -0.008 | [16] 0.035 | [17] 0.006 | [18] 0.023 | [19] -0.011 | [20] 0.044

TOR3A (UniProt Q9H497)
Chain of UniProt Q9H497 (Q9H497 whole entry, looked up): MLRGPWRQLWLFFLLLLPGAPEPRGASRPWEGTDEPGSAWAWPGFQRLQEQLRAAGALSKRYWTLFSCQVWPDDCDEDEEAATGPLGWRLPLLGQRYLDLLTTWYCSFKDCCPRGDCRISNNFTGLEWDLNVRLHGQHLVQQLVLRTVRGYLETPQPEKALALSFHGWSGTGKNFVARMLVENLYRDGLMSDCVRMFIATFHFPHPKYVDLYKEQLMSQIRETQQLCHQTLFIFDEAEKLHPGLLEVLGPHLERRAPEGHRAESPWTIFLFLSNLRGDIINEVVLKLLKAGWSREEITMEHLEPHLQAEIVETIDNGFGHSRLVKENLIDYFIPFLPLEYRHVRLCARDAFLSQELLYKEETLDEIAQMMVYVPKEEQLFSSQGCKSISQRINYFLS
inactive: [2] -0.077 | [3] 0.023 | [4] -0.078 | [5] 0.012 | [6] 0.012 | [7] -0.047 | [8] -0.024 | [9] 0.046 | [10] 0.048 | [11] 0.042 | [12] -0.037 | [13] 0.022 | [14] -0.043 | [15] 0.012 | [16] 0.019 | [17] -0.061 | [18] 0.054 | [19] 0.041 | [20] -0.064
active: [1] -0.43

TRIP13 (UniProt Q15645)
Chain of UniProt Q15645 (Q15645 whole entry, looked up): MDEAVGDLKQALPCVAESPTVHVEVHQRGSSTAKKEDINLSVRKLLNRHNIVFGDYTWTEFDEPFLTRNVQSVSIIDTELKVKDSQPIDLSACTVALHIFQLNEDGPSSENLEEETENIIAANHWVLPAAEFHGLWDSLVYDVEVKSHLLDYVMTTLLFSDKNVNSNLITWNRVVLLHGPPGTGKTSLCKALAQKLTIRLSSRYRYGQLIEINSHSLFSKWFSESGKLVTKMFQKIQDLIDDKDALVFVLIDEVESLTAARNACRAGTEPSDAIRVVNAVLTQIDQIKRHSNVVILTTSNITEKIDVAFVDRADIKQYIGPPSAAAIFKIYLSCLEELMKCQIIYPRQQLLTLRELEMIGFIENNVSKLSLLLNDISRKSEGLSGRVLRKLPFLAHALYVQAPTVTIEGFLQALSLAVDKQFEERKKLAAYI
inactive: [1] -0.015 | [2] 0.014 | [3] -0.028 | [4] 0.039 | [5] -0.01 | [6] -0.187 | [7] 0.005 | [8] 0.026 | [9] -0.029 | [10] -0.045 | [11] -0.002 | [12] -0.031 | [13] 0.003 | [14] 0.049 | [15] 0.046 | [16] -0.065 | [17] 0.007 | [18] 0.026 | [19] 0.002 | [20] -0.031

TELO2 (UniProt Q9Y4R8)
Chain of UniProt Q9Y4R8 (Q9Y4R8 whole entry, looked up): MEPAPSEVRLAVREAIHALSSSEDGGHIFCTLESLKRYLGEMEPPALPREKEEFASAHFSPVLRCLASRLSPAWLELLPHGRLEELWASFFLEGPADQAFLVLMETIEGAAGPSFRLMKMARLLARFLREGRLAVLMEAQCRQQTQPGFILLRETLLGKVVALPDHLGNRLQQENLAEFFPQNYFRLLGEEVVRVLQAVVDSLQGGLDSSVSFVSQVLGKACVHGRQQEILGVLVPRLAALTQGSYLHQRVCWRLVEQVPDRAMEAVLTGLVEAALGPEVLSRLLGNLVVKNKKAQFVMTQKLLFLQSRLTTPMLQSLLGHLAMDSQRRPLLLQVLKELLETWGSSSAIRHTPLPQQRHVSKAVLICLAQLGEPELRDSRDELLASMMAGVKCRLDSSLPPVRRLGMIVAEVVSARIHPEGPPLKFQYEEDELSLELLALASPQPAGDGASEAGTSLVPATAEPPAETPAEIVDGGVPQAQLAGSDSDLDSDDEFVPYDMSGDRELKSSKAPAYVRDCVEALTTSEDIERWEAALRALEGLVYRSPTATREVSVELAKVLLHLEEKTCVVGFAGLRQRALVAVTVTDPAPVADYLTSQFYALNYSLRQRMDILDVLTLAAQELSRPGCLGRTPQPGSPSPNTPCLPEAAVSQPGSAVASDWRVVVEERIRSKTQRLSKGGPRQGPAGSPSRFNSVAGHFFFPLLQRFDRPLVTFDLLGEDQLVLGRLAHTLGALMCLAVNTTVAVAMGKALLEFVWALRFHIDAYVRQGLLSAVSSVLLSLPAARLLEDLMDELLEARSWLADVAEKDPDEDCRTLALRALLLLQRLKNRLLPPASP
inactive: [1] -0.016 | [2] -0.01 | [3] -0.053 | [4] -0.038 | [5] -0.015 | [6] -0.087 | [7] -0.012 | [8] 0.037 | [9] -0.054 | [10] 0.056 | [11] -0.012 | [12] -0.014 | [13] -0.082 | [14] -0.021 | [15] 0.035 | [16] -0.057 | [17] -0.013 | [18] 0.058 | [19] 0.003 | [20] -0.03

TUBA3C (UniProt P0DPH7)
Chain of UniProt P0DPH7 (P0DPH7 whole entry, looked up): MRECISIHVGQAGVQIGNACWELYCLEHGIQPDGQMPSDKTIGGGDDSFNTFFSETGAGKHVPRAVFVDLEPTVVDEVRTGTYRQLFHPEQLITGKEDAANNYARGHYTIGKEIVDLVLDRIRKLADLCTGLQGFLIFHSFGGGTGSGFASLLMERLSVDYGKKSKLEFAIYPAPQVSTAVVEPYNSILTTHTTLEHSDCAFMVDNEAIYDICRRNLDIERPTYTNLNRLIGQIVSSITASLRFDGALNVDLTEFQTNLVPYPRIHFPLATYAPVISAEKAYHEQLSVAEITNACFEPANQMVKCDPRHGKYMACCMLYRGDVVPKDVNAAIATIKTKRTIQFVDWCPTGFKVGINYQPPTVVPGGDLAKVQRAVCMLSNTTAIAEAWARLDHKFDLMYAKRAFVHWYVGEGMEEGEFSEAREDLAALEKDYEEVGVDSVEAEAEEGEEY
inactive: [1] 0.038 | [2] -0.003 | [3] -0.078 | [4] 0.009 | [5] 0.03 | [6] 0.072 | [7] 0.055 | [8] 0.014 | [9] 0.012 | [10] 0.023 | [11] -0.009 | [12] -0.029 | [13] -0.018 | [14] -0.001 | [15] -0.05 | [16] -0.098 | [17] -0.025 | [18] 0.05 | [19] 0.022 | [20] 0.005
